The first assay relates to Plasmodium falciparum. The assay is described as follows: GSK_TCMDC: Inhibition of Plasmodium falciparum Dd2 in whole red blood cells, using parasite LDH activity as an index of growth. Test compounds present at 2uM. In kind it is functional.
`CN1CCCc2ccc(NC(=O)c3ccc(-c4cc(C(F)(F)F)nn4C)s3)cc2C1.O=C(O)C(F)(F)F` registered an Inhibition of 34%.

`Cl.N=C(NCCCc1ccccc1)c1cccc(C(=N)NCCCc2ccccc2)n1` came in with an Inhibition of 0%.

`COc1cc(CS(C)(=O)=O)ccc1Nc1nccc(-c2c(-c3cccc(NC(=O)c4c(F)cccc4F)c3)nn3ccccc23)n1` gave an Inhibition of 71%.

Regarding `Cc1cccc2nc(-c3cccc(-c4ccc(CNCc5ccc(S(C)(=O)=O)cc5)cc4)c3)[nH]c12.O=C(O)C(F)(F)F`, the Inhibition turned out to be 98%.

Molecule `COc1ccc2nccc([C@@H](O)CN3CCC(NCc4cc5ccccc5nc4O)CC3)c2c1.Cl` registered an Inhibition of 0%.

As to `CCC1(CC)CN(c2ccccc2)c2ccc(O)cc2S(=O)(=O)C1CC(C)C` (configuration not stated), the Inhibition is reported as 89%.

In the case of `CON=C1CCC(Cn2ccnc2)(c2ccc(Cl)cc2Cl)CC1` (configuration not stated), the Inhibition stood at 56%.

`Cc1ccc2c(c1[N+](=O)[O-])N=NCC2Oc1ccccc1` (configuration not stated) came in with an Inhibition of 19%.

Turning to `COc1ccc(Nc2nccc(N3CCC(NC(=O)c4cccc(NC(C)=O)c4)C3)n2)cc1` (configuration not stated), the Inhibition was 84%.

`CCOc1ccc(Br)cc1/C=C/C(=O)Nc1ccc(C2CCN(C)CC2)cc1`: the Inhibition came out at 71%.

For the molecule `O=C(NC1CC1)c1ccc(Cn2c(SCc3cccc([N+](=O)[O-])c3)nc3ccccc3c2=O)cc1`, the Inhibition is reported as 65%.

In the case of `O=C(Nc1ccc(-c2nc3ccccc3[nH]2)cc1)c1ccc(S(=O)(=O)N2CCCCCC2)cc1`, the Inhibition was 21%.

For the molecule `O=C(N[C@@H](Cc1ccccc1)CN1CCC(Oc2ccc(F)cc2)CC1)c1ccc(OCCCN2CCCCC2)cc1.O=C(O)C(F)(F)F`, the Inhibition stood at 92%.

Take `CCC(C)CN1CCN(c2cc(NC(=O)c3cccs3)ccn2)C(C)C1.O=C(O)C(F)(F)F` (configuration not stated): the Inhibition was determined as 72%.

As to `CC1CN(c2cnn(Cc3cccc(NC(=O)Nc4ccc(-c5ccccc5)cc4)c3)c(=O)c2Cl)CC(C)N1.O=C(O)C(F)(F)F` (configuration not stated), the Inhibition was 67%.

Take `Cc1cc(NCCc2ccccc2)nc(N/C(=N/CC(=O)OC(C)(C)C)Nc2ccc(C(F)(F)F)cc2)n1.I`: the Inhibition is 97%.

The molecule `O=C(c1cc(C(=O)Nc2ccc(F)cc2)c(=O)n(-c2ccc(F)cc2)c1)c1cc(Cl)ccc1O` displayed an Inhibition of 98%.

Regarding `Nc1ncnc2cc(-c3cccc(S(N)(=O)=O)c3)sc12`, the Inhibition is listed as 99%.

The molecule `Cc1noc(-c2ccccc2)c1CN1CCCC2(CC(C(=O)NCc3cccc(F)c3F)=NO2)C1.O=C(O)C(F)(F)F` (configuration not stated) registered an Inhibition of 28%.

Turning to `CCOc1ccc2nc(N(CCCn3ccnc3)C(=O)C=Cc3cccs3)sc2c1.Cl`, the Inhibition was found to be 97%.

In turn, `Nc1ccc2nc(C=Cc3ccccc3)[nH]c2c1` registered an Inhibition of 89%.

The molecule `CC(C)NCc1cccc(-c2ccc(NC(=O)c3ccc(C#N)cc3)cc2)c1.O=C(O)C(F)(F)F` showed an Inhibition of 8%.

For `O=C(N[C@H]1CCN(Cc2ccc(OCCCN3CCCCC3)cc2)C1)c1ccc2ccccc2c1`, the Inhibition came to 32%.

`CC(C)[C@H](NC(=O)c1ccc(O)c(-c2ccc(Cl)c(Cl)c2)c1)C(=O)NCCN1CCCC1`: the Inhibition is listed as 83%.

In turn, `CC[C@H](C)CNC(=O)c1ccnc(-c2ccc(CNCCCc3ccccc3)cc2)c1.O=C(O)C(F)(F)F` returned an Inhibition of 84%.

`CS(=O)(=O)c1ccc(CNCc2cccc(-c3cccc(-c4nc5cc(F)ccc5[nH]4)c3)c2)cc1.O=C(O)C(F)(F)F` returned an Inhibition of 84%.

As for `COc1ccc2nccc([C@@H](O)CN3CCC(NC(=O)c4cc5c(F)cc(F)cc5[nH]4)CC3)c2n1`, the Inhibition turned out to be 74%.

For the next assay, the system named is HepG2. Put plainly: GSK_TCMDC: Percent inhibition of human HepG2 cell line. Test compounds present at 10uM. In kind it is functional.
As for `COc1cc(OC)c(NC(=O)C2c3ccccc3C(=O)N(C)C2c2cccs2)cc1Cl` (configuration not stated), the Inhibition is recorded as 4%.

The molecule `O=C(NCc1cccs1)[C@H](Cc1ccccc1)Nc1ccnc(NCCc2ccc(F)cc2)n1.O=C(O)C(F)(F)F` showed an Inhibition of 1%.

Regarding `Cc1cccc2nc(-c3ccc(-c4ccc(CNCc5ccc(CN)cc5)cc4)s3)[nH]c12.O=C(O)C(F)(F)F`, the Inhibition was found to be 4%.

For the molecule `Cc1c(CNCCCNc2nc3ccccc3[nH]2)sc(C(F)F)c1Br.Cl`, the Inhibition is 9%.

The molecule `CN(C)CCCOc1ccc(CCNCc2cccc(Oc3ccc(Cl)cc3)c2)cc1.O=C(O)C(F)(F)F` showed an Inhibition of 57%.

`COc1ccc2ncc(Cl)c([C@@H](O)CN3CCC(NCc4cc5c(cn4)OCCO5)CC3)c2c1.Cl` had an Inhibition of 8%.

Take `CC(Nc1ccc2c(c1)OCCO2)C(=O)Nc1cc(C(F)(F)F)ccc1N1CCOCC1` (configuration not stated): the Inhibition was found to be 0%.

`CCOc1ccc2c(=NN=Cc3ccc(OC)c(OC)c3)cc(C)[nH]c2c1`: the Inhibition is 22%.

`COc1ccc(-c2cnc3[nH]cc(-c4ccc(C(=O)O)c(C)c4)c3c2)cn1.O=C(O)C(F)(F)F` returned an Inhibition of 23%.

`Cc1cc(C2CCN(CCCCNC(=O)c3ccc(-c4ccc(C(F)(F)F)cc4)cc3)CC2)c(C)cc1OCC(N)=O` had an Inhibition of 34%.

For the molecule `Cl.Nc1c(C(=O)NCCCCN2CCN(c3nsc4ccccc34)CC2)sc2ccccc12`, the Inhibition is 26%.

`O=C(O)C(F)(F)F.O=S(=O)(NCCN1CCCC1)c1ccc(-c2ccc(CNCc3ccc(F)cc3)cc2)cc1` came in with an Inhibition of 42%.

Regarding `NC1CCN(Cc2ccc(-c3ccc(-c4nc5ccccc5[nH]4)cc3)cc2)C1.O=C(O)C(F)(F)F` (configuration not stated), the Inhibition is 34%.

On to `CN1CCCc2ccc(NC(=O)c3ccc(-c4cc(C(F)(F)F)nn4C)s3)cc2C1.O=C(O)C(F)(F)F`, for which the Inhibition is 16%.

In the case of `Cl.N=C(NCCCc1ccccc1)c1cccc(C(=N)NCCCc2ccccc2)n1`, the Inhibition was determined as 44%.

As for `COc1cc(CS(C)(=O)=O)ccc1Nc1nccc(-c2c(-c3cccc(NC(=O)c4c(F)cccc4F)c3)nn3ccccc23)n1`, the Inhibition was 46%.

Regarding `Cc1cccc2nc(-c3cccc(-c4ccc(CNCc5ccc(S(C)(=O)=O)cc5)cc4)c3)[nH]c12.O=C(O)C(F)(F)F`, the Inhibition was found to be 8%.

As for `COc1ccc2nccc([C@@H](O)CN3CCC(NCc4cc5ccccc5nc4O)CC3)c2c1.Cl`, the Inhibition is reported as 0%.

`CCC1(CC)CN(c2ccccc2)c2ccc(O)cc2S(=O)(=O)C1CC(C)C` (configuration not stated) yielded an Inhibition of 0%.

The molecule `CON=C1CCC(Cn2ccnc2)(c2ccc(Cl)cc2Cl)CC1` (configuration not stated) showed an Inhibition of 7%.

Take `Cc1ccc2c(c1[N+](=O)[O-])N=NCC2Oc1ccccc1` (configuration not stated): the Inhibition amounted to 16%.

As to `COc1ccc(Nc2nccc(N3CCC(NC(=O)c4cccc(NC(C)=O)c4)C3)n2)cc1` (configuration not stated), the Inhibition is 0%.

Turning to `CCOc1ccc(Br)cc1/C=C/C(=O)Nc1ccc(C2CCN(C)CC2)cc1`, the Inhibition is 30%.

Molecule `O=C(NC1CC1)c1ccc(Cn2c(SCc3cccc([N+](=O)[O-])c3)nc3ccccc3c2=O)cc1` yielded an Inhibition of 12%.

For `O=C(Nc1ccc(-c2nc3ccccc3[nH]2)cc1)c1ccc(S(=O)(=O)N2CCCCCC2)cc1`, the Inhibition is 8%.

In turn, `O=C(N[C@@H](Cc1ccccc1)CN1CCC(Oc2ccc(F)cc2)CC1)c1ccc(OCCCN2CCCCC2)cc1.O=C(O)C(F)(F)F` gave an Inhibition of 38%.

The molecule `CCC(C)CN1CCN(c2cc(NC(=O)c3cccs3)ccn2)C(C)C1.O=C(O)C(F)(F)F` (configuration not stated) registered an Inhibition of 5%.

For the molecule `CC1CN(c2cnn(Cc3cccc(NC(=O)Nc4ccc(-c5ccccc5)cc4)c3)c(=O)c2Cl)CC(C)N1.O=C(O)C(F)(F)F` (configuration not stated), the Inhibition was found to be 6%.

The molecule `Cc1cc(NCCc2ccccc2)nc(N/C(=N/CC(=O)OC(C)(C)C)Nc2ccc(C(F)(F)F)cc2)n1.I` had an Inhibition of 23%.

For the molecule `O=C(c1cc(C(=O)Nc2ccc(F)cc2)c(=O)n(-c2ccc(F)cc2)c1)c1cc(Cl)ccc1O`, the Inhibition is given as 13%.

Turning to `Nc1ncnc2cc(-c3cccc(S(N)(=O)=O)c3)sc12`, the Inhibition is reported as 13%.

For the molecule `Cc1noc(-c2ccccc2)c1CN1CCCC2(CC(C(=O)NCc3cccc(F)c3F)=NO2)C1.O=C(O)C(F)(F)F` (configuration not stated), the Inhibition came to 0%.

Consider `CCOc1ccc2nc(N(CCCn3ccnc3)C(=O)C=Cc3cccs3)sc2c1.Cl`, for which the Inhibition is 0%.

For `Nc1ccc2nc(C=Cc3ccccc3)[nH]c2c1`, the Inhibition was 7%.

In turn, `CC(C)NCc1cccc(-c2ccc(NC(=O)c3ccc(C#N)cc3)cc2)c1.O=C(O)C(F)(F)F` yielded an Inhibition of 15%.

As to `O=C(N[C@H]1CCN(Cc2ccc(OCCCN3CCCCC3)cc2)C1)c1ccc2ccccc2c1`, the Inhibition worked out at 8%.

Take `CC(C)[C@H](NC(=O)c1ccc(O)c(-c2ccc(Cl)c(Cl)c2)c1)C(=O)NCCN1CCCC1`: the Inhibition came to 4%.

As to `CC[C@H](C)CNC(=O)c1ccnc(-c2ccc(CNCCCc3ccccc3)cc2)c1.O=C(O)C(F)(F)F`, the Inhibition stood at 17%.

Take `CS(=O)(=O)c1ccc(CNCc2cccc(-c3cccc(-c4nc5cc(F)ccc5[nH]4)c3)c2)cc1.O=C(O)C(F)(F)F`: the Inhibition was 11%.

Regarding `COc1ccc2nccc([C@@H](O)CN3CCC(NC(=O)c4cc5c(F)cc(F)cc5[nH]4)CC3)c2n1`, the Inhibition is 32%.

As a reminder, the Inhibition is the relative decrease from the control value, in per cent. Read a low Inhibition as a weak effect.

The record behind these values is ChEMBL document CHEMBL1157539, “Thousands of chemical starting points for antimalarial lead identification” (Nature, 2010).
